Measurements as given in PubChem BioAssay (Tox21).
Inconclusive results are not listed. The source made the active and inactive calls. Unless noted, calls come from the whole dose curve; as a rule, active = well fitted curve in the direction sought with a large enough effect in the repeat runs; inconclusive = weak or mixed curves; inactive = no such curve, though single readings can be large; an effect the other way counts as inactive or inconclusive.

What was measured:
[1] = qHTS assay to identify small molecule agonists of the vitamin D receptor (VDR) signaling pathway - cell viability counter screen (AID 743224); note: series mostly up to about 63 µM; nearly all actives have a fitted effect of over 50% in size
In short: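 In parallel with the bla FRET readout, cytotoxicity toward VDR-bla cells after 16 h compound exposure was assessed by CellTiter-Glo, with luminescence recorded after a 30 min room-temperature incubation.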

[2] = qHTS assay to identify small molecule antagonists of the vitamin D receptor (VDR) signaling pathway - cell viability counter screen (AID 743225); note: nearly all actives have a fitted effect of over 50% in size
In short: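 Parallel cytotoxicity test: VDR-UAS-bla HEK 293T, 3 nM (final) 1-alpha,25-dihydroxyvitamin D3 with test compound, 16 h, 37C. Endpoint is CellTiter-Glo luminescence in the same wells.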

[3] = qHTS assay to identify small molecule agonists of the NFkB signaling pathway (AID 1159509; active = well fitted curve in the direction sought with a large enough effect in the signal ratio in the repeat runs, not every such curve was filed as active; the % refers to the signal ratio; note: series mostly up to about 61 µM)
In short: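 Beta-lactamase reporter assay run in quantitative high-throughput format on an NF-kB-responsive ME-180 line, with 5 hr compound treatment and a FRET-based blue/green fluorescence readout.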

[4] = qHTS assay to identify small molecule agonists of the NFkB signaling pathway - cell viability counter screen (AID 1159515; calls by dose curve; note: series mostly up to about 61 µM; nearly all actives have a fitted effect of over 55% in size)
In short: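 Plate 2,000 NFkB-bla ME-180 cells/well; incubate overnight. Add compounds, 5 hr at 37 C. Add FRET substrate, 1.5 hr RT. Add CellTiter-Glo, 30 min RT; read luminescence.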

[5] = qHTS assay to identify small molecule agonists of the endoplasmic reticulum stress response signaling pathway (AID 1159516; active = well fitted activation curve with a large enough effect in the signal ratio in the repeat runs, not every such curve was filed as active; the % refers to the signal ratio)
In short: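 Beta-lactamase expression from the ER stress response element in HeLa reporter cells is quantified with the LiveBLAzer B/G FRET substrate, read at 405 nm excitation after 2 hr at room temperature, following 5 hr compound treatment at 37 C.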

[6] = qHTS assay to identify small molecule agonists of the endoplasmic reticulum stress response signaling pathway - cell viability counter screen (AID 1159517; calls by dose curve; note: series mostly up to about 61 µM; nearly all actives have a fitted effect of over 50% in size)
In short: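 After overnight attachment, ESRE-bla HeLa cells were treated with Tox21 library compounds for 5 hr. CellTiter-Glo luminescence, read 30 min post-addition at room temperature, reported viability.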

[7] = qHTS assay to identify small molecule antagonists of the retinoid-related orphan receptor gamma (ROR-gamma) signaling pathway - cell viability counter screen (AID 1159520); note: nearly all actives have a fitted effect of over 50% in size
In short: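 Cytotoxicity was read from cellular ATP (CellTiter-Glo luminescence) after 16 hr at 37 C with 1 uM doxycycline induction. The inducer was added 2 hr after compound transfer to Tet-on ROR gamma CHO cells.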

[8] = target: Nuclear receptor ROR-gamma (Homo sapiens) (UniProt P51449); test: qHTS assay to identify small molecule antagonists of the retinoid-related orphan receptor gamma (ROR-gamma) signaling pathway (AID 1159521)
In short: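 Decreased RORE-driven luciferase luminescence indicates antagonism. Tet-on RORγ CHO cells received compound, then 1 uM final doxycycline 2 h later; signal read after 16 h incubation.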

[9] = qHTS assay to identify small molecule agonists of the AP-1 signaling pathway - cell viability counter screen (AID 1159525; calls by dose curve; note: nearly all actives have a fitted effect of over 55% in size)
In short: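 Intracellular ATP by Cell Titer Glo luminescence (30 min, RT) in the same ME-180 AP-1-bla wells after the 5 h compound exposure at 37 °C. Normalised to tetra n-octyl ammonium bromide and DMSO controls.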

[10] = qHTS assay to identify small molecule agonists of the AP-1 signaling pathway (AID 1159526; calls by dose curve)
[11] = target: Retinoic acid receptor RXR-alpha (Homo sapiens) (UniProt P19793); test: qHTS assay to identify small molecule agonists of the RXR signaling pathway (AID 1159527; calls by dose curve; note: nearly all actives have a fitted effect of over 35% in size)
Sequence of Retinoic acid receptor RXR-alpha (Homo sapiens) (P19793 whole entry, looked up): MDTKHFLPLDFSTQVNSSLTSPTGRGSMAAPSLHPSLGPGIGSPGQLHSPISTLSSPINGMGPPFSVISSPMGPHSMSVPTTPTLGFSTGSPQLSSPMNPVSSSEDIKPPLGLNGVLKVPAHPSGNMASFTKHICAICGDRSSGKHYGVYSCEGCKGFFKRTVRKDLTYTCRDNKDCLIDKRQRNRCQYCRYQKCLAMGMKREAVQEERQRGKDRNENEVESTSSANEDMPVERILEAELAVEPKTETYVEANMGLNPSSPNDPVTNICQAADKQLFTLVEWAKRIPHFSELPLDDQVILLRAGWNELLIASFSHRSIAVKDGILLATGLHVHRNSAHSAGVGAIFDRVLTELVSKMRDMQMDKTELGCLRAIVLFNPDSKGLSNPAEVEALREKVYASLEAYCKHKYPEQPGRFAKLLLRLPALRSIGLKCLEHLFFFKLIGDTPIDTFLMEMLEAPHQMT
In short: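 16 hr incubation of compound-treated RXR-alpha-UAS-bla HEK 293T cells (2% charcoal-stripped FBS, 37 C) preceded a 2 hr room-temperature LiveBLAzer FRET substrate step and blue/green fluorescence measurement.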

[12] = qHTS assay to identify small molecule antagonists of the retinoic acid receptor (RAR) signaling pathway (AID 1159552; note: nearly all actives have a fitted effect of over 50% in size)
In short: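 C3RL4 RARE-luc cells, overnight plating; retinol 1 uM final added right after compound; 6 hr 37 C; luciferase read at 30 min RT.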

[13] = qHTS assay to identify small molecule agonists of the retinoic acid receptor (RAR) signaling pathway (AID 1159553)
In short: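 Compounds dissolved in DMSO were pinned onto C3RL4 cells seeded the previous day, and plates were held 6 hr at 37 C. RARE-driven luciferase output was then read by luminescence.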

[14] = qHTS assay to identify small molecule antagonists of the estrogen related receptor (ERR) signaling pathway - cell viability counter screen (AID 1224818);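 note: series mostly up to about 46 µM; viability measured after 17.5 h of compound exposure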
In short: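 Cytotoxicity check run alongside the ERR antagonist screen: cells exposed to test compounds 17.5 h at 37 C, viability taken as CellTiter-Fluor fluorescence intensity.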

[15] = qHTS assay to identify small molecule antagonists of the estrogen related receptor (ERR) signaling pathway (AID 1224819)
In short: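 ERR reporter cells were plated at 2,000 cells/well and left 6 h at 37 C/5% CO2 before pin-tool transfer of compounds in DMSO. After 18 h at 37 C, One-Glo was added and luminescence was read 30 min later at room temperature.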

[16] = qHTS assay to identify small molecule agonists of the estrogen related receptor (ERR) signaling pathway (AID 1224820)
In short: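 Following a 6 h settling period, 2,000 ERR cells per well receive DMSO-dissolved compounds by pin tool and incubate 18 h at 37 C; agonist activity is scored from One-Glo luminescence read 30 min post-addition.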

[17] = tested on: estrogen-related receptor alpha (ERRalpha) with PGC-1alpha coactivator, human; test: qHTS assay to identify small molecule antagonists of the estrogen related receptor signaling pathway with the pleiotropic PPARgamma coactivator (PGC) (AID 1224821; calls by dose curve)
In short: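 Screening used NTP's PGC/ERR cells, dosed via pin tool with compound in DMSO alongside positive and negative controls. After 18 h at 37 C, One-Glo reagent sat 30 min at room temperature before luminescence detection.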

[18] = qHTS assay to identify small molecule antagonists of the estrogen related receptor signaling pathway with the pleiotropic PPARgamma coactivator (PGC) cell viability counter screen (AID 1224822;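 note: series mostly up to about 46 µM; viability read after 17.5 h compound exposure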)
In short: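 Viable cell signal (CellTiter-Fluor, 30 min, 37 C/5% CO2) was measured in PGC/ERR cells after a 17.5 h compound incubation.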

[19] = qHTS assay to identify small molecule antagonists of the retinoid acid receptor (RAR) signaling pathway - cell viability counter screen (AID 1159551); note: nearly all actives have a fitted effect of over 35% in size
In short: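 Viability of C3RL4 cells is quantified from ATP by luminescence after 6 h treatment at 37 C with compounds and 1 uM retinol.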

[20] = qHTS assay to identify small molecule agonists of the RXR signaling pathway - cell viability counter screen (AID 1159529)
In short: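 In this parallel viability measure, GeneBLAzer RXR-alpha HEK 293T cells (2% charcoal-stripped FBS) were given a 5 hr preincubation, treated with compounds 16 hr at 37 C, and read by CellTiter-Glo luminescence.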

Measured: Potency

CN(C)CCOC(=O)COc1ccc(Cl)cc1
not listed: [19] | [20]
inactive: all other assays above

Cc1ccc([N+](=O)[O-])cc1S(=O)(=O)O
not listed: [14] | [15] | [16] | [17] | [18] | [20]
inactive: all other assays above

N#Cc1ccccc1
not listed: [12] | [13] | [14] | [15] | [16] | [17] | [18] | [20]
inactive: all other assays above

CCCCCCCCCCCCCCCC(=O)OC(C)C
not listed: [14] | [15] | [16] | [17] | [18] | [19] | [20]
inactive: all other assays above

Nc1nc(N)nc(-c2ccccc2)n1
not listed: [14] | [15] | [16] | [17] | [18] | [19]
inactive: all other assays above

CC(CCl)OP(=O)(OC(C)CCl)OC(C)CCl (stereo not given)
not listed: [14] | [15] | [16] | [17] | [18] | [20]
inactive: all other assays above

O=C1CCCC1
not listed: [14] | [15] | [16] | [17] | [18] | [19] | [20]
inactive: all other assays above

CCCCCCCO
not listed: [14] | [15] | [16] | [17] | [18] | [20]
inactive: all other assays above

CC(C)CC(=O)CC(C)CC(C)C (stereo not given)
not listed: [14] | [15] | [16] | [17] | [18] | [20]
inactive: all other assays above

CCOCC(=O)O
not listed: [14] | [15] | [16] | [17] | [18] | [19]
inactive: all other assays above
